About 2,500 (1.9%) of roughly 130,000 compounds were called active. The list comes from a sample in which actives are over-represented; it also holds similar structures and randomly drawn compounds. Values without a mark were called inactive.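 How the source made its calls: active means signal ratio slope over the read window, or its plate-corrected B-score, at least 3 SD from the plate mean, either direction; inactive means the rest.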
target: ATP-sensitive inward rectifier potassium channel 1 (Homo sapiens) (UniProt P48048); assay: ROMK potassium channel modulators, primary screen, cell-based, thallium flux, MLSMR library (AID 1918); conditions: Tet-inducible ROMK, thallium flux fluorescence; at 10 µM; actives lie on both sides;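 further: B-score of the F/F0 ratio slope over 7 to 12 s after thallium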
Sequence (P48048 whole entry, looked up): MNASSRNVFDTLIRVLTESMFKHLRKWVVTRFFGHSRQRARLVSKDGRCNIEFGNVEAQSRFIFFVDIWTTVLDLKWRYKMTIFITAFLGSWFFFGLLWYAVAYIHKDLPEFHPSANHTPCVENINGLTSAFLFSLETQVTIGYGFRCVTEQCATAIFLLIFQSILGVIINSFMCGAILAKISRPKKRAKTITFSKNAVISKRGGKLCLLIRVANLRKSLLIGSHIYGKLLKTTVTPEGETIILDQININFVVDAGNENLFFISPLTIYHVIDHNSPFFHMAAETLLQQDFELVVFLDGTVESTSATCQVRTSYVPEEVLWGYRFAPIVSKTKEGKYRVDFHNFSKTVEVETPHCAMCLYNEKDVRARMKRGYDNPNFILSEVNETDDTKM

| SMILES | B-score |
| --- | --- |
| COc1cccc(C(=O)Nc2cccnc2)c1OC | 1.32 |
| CCOc1ccccc1C1C(C(=O)OC)=CN(C)C=C1C(=O)OC | -3.43 (active) |
| CCCCCCCCCCOC(=O)C[N+](C)(C)CC1CCCCC1O (stereo not given) | -1.79 (active) |
| Cc1cccc(-n2c(C)cc(/C=N\NC(=O)c3cccs3)c2C)c1 | 0.454 |
| Cc1ccc(C(=O)O)cc1NC(=O)c1ccc(Cn2nc(C)c(Cl)c2C)o1 | -0.188 |
| Fc1ccccc1Cn1cnc(NC(=S)NCCc2ccccc2)n1 | 0.722 |
| Cc1ccnc(NC(=O)CCC(=O)N(CC(=O)NCc2ccccc2)Cc2ccco2)c1 | -0.274 |
| CN(C)S(=O)(=O)c1cccc(NC(=O)COC(=O)/C=C/c2cccs2)c1 | 0.12 |
| CCOC(=O)C(NC(C)=O)C(=O)Nc1ccc(OC)cc1 (stereo not given) | 2.1 |
| O=C(COC(=O)c1cnccn1)Nc1cccc2ccccc12 | 0.345 |
| CC(=O)c1cccc(CN2CCC(CO)(Cc3ccccc3)CC2)c1 | -0.319 |
| CCN(CC)N=Nc1cccc(NC(C)=O)c1 | 0.863 |
| S=c1[nH]nc(-c2cccnc2)n1/N=C/C(Cl)=C\c1ccccc1 | -3.13 (active) |
| O=c1[nH]c(CSc2ccccc2)nc2c1oc1ccccc12 | 0.176 |
| Cn1nc(C(F)(F)F)c2cc(C(=O)N3CCOCC3)sc21 | 1.3 |
| CCc1nnc(NC(=O)CSc2nc(SC)ns2)s1 | -0.0846 |
| COc1cccc(CC2(CO)CCCN(CC3=Cc4cc(OC)ccc4OC3)C2)c1 (stereo not given) | -0.447 |
| Cc1ccc(N(CC(O)CN2CCCC2)S(=O)(=O)c2ccccc2)cc1 (stereo not given) | -0.891 |
| CCC(c1nnnn1C1CCCC1)N(Cc1cccs1)Cc1cc2cccc(C)c2[nH]c1=O (stereo not given) | -3.89 (active) |
| COc1ccccc1/C=C/CN1CCC(CO)(Cc2ccccc2)CC1 | -2.4 (active) |

| SMILES | B-score |
| --- | --- |
| O=C(O)CC(SCC(=O)Nc1ccc(Br)cc1)C(=O)O (stereo not given) | -0.193 |
| CC(C)OC(=O)CN1C(=O)C(=O)c2ccccc21 | -0.327 |
| CCOC(=O)c1ccc(N2C(=O)CC(N3CCN(C(=O)c4ccccc4)CC3)C2=O)cc1 (stereo not given) | -0.67 |
| Cc1ccc(OCC(=O)NNC(=S)NCc2ccccc2)cc1 | 0.804 |
| C/C(=N\NC(=O)CSc1nc2ccccc2c(=O)n1-c1ccccc1C)c1cccs1 | 0.111 |
| O=C1c2cccc3c([N+](=O)[O-])ccc(c23)C(=O)N1CC1CCCO1 (stereo not given) | -2.58 (active) |
| COc1cc(NC(=O)COc2ccccc2Cl)ccc1NC(=O)C(C)C | -0.0152 |
| COc1ccc(S(=O)(=O)NCC2CCCN(C(=O)c3occc3C)C2)cc1 (stereo not given) | -0.286 |
| Cc1ccc(C(NC(=O)N2CCCC2)C(Cl)(Cl)Cl)cc1F (stereo not given) | 0.515 |
| CC(C)OCC(O)CN1CCN(C(c2ccccc2)c2ccccc2)CC1 (stereo not given) | -0.0404 |
| COc1ccc(CCNC(=O)CC2SC(=Nc3cc(C)cc(C)c3)NC2=O)cc1OC (stereo not given) | -0.14 |
| O=C(CCl)N(Cc1cccc([N+](=O)[O-])c1)c1cccc(Cl)c1 | -3.06 (active) |
| O=C(NC1CC1)C1CCCN(C(=O)NC2CCCCC2)C1 (stereo not given) | 0.0365 |
| O=C(Nc1ccccc1)N1CCN(Cc2ccccc2)CC1 | -0.796 |
| Cc1ccc(C)c(-n2cc(CN3CCN(C(=O)c4ncn[nH]4)CC3)c(-c3ccccc3)n2)c1 | -0.754 |
| COc1ccc(-c2[nH]ncc2CN(C)Cc2c(C)n[nH]c2C)c(OC)c1 | 1.28 (active) |
| NS(=O)(=O)c1ccc(CCNC(=O)c2ccc([N+](=O)[O-])cc2[N+](=O)[O-])cc1 | 0.546 |
| CN(C)c1cc(-c2ccc(F)cc2)oc(=O)c1Cl | 0.334 |
| O=C(CCN1CCc2ccccc2C(O)(c2ccccc2)C1)c1ccc2c(c1)OCCO2 (stereo not given) | -3.53 (active) |
| COc1ccc(C)cc1NC(=O)c1[nH]c(C)c(C(C)=O)c1C | -0.381 |

| SMILES | B-score |
| --- | --- |
| CCOc1ccccc1N1CCN(C(=O)COc2ccc3c(C)cc(=O)oc3c2)CC1 | 0.824 |
| O=C(C(Cl)Cl)N1CCN(c2ccccn2)CC1 | 0.591 |
| CS(=O)(=O)N(CC(=O)N/N=C/c1ccccn1)c1ccc(Oc2ccccc2)cc1 | -0.000176 |
| CCN(C(=O)CSc1nc2ccccc2n1CC)C1CCS(=O)(=O)C1 (stereo not given) | -1.63 |
| CSc1nc2nc3c(c(=O)n2[nH]1)CCC3 | 1.45 (active) |
| C=CCc1ccc(OCC(O)CN2CCN(Cc3ccccc3)CC2)c(OC)c1 (stereo not given) | -1.83 |
| C/C=C/C=C/C(=O)OCC(=O)Nc1ccc(Cl)cc1 | -0.0163 |
| CSCCNCc1cn(-c2ccc(F)cc2F)nc1-c1ccccc1C | -0.924 |
| COc1ccc(C(CC(=O)O)NC(=O)Cc2ccccc2)cc1 (stereo not given) | -0.208 |
| O=C1c2ccccc2C(=O)N1c1ccccc1S(=O)C(F)(F)F (stereo not given) | -0.708 |
| CC(C)C(c1nnnn1C(C)(C)C)N1CCN(Cc2cccnc2)CC1 (stereo not given) | 1.58 |
| O=C(COc1ccccc1)Nc1ccc(N2CCN(C(=O)c3cccs3)CC2)cc1 | -0.916 |
| Cc1cc(C)n(CC(=O)Nc2ccc([N+](=O)[O-])cc2)n1 | 0.748 |
| COc1ccc(-n2c(O)c(C=NCC(c3ccco3)N3CCCC3)c3ccccc3c2=O)cc1OC (stereo not given) | 0.182 |
| CCOC(=O)Cn1c(N)c(C(=O)OC)sc1=S | -0.216 |
| Fc1cccc(CSc2nnc3ccc(-c4ccncc4)nn23)c1 | 1.92 |
| COc1cccc(CC(=O)N2CCCC(CCC(=O)N3CCN(c4ccccn4)CC3)C2)c1 (stereo not given) | 0.339 |
| O=C(Nc1ccc(N2CCOCC2)cc1)c1ccc(-c2ccccc2[N+](=O)[O-])o1 | 3.49 (active) |
| Cc1ccnc(SCC(N)=O)n1 | 0.191 |
| O=C(O)c1ccccc1C(=O)Nc1ccccc1[N+](=O)[O-] | -0.117 |
